Screening results (PubChem BioAssay)
CRFR2-BP antag – blocks CRF-induced signaling of the CRF-BP/CRF-R2 complex. HEK293 CRF-R2/CRF-BP, CRF-induced calcium fluorescence. inhibition, % at 11.8 µM. 0.59% of 350,000 active. AID 588475;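 active = inhibition of the ligand-induced calcium signal above about 50% at the single tested concentration, limit read from the data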
NRP1-CendR mod – alters CendR peptide binding to human NRP-1 | AID 602438 | FAM-RPARPAR peptide binding to NRP-1, fluorescence polarization | 0.85% of 360,000 active | inhibition, % at 25 µM | O14786;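 active = inhibition or corrected inhibition above about 18%, plus a signal ratio from 0.5 to 1.5, limit read from the data, passing the limit was not always enough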
FAS-TE inh – FAS thioesterase (human) inhibition; P49327; recombinant FAS-TE, OMFH fluorogenic substrate, fluorescence endpoint; inhibition, % at 15 µM; 0.67% of 360,000 active;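 active = compounds whose normalised, plate-corrected inhibition of enzyme fluorescence in the single-dose primary screen is 50% or more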
Target sequence (P49327 whole entry, looked up): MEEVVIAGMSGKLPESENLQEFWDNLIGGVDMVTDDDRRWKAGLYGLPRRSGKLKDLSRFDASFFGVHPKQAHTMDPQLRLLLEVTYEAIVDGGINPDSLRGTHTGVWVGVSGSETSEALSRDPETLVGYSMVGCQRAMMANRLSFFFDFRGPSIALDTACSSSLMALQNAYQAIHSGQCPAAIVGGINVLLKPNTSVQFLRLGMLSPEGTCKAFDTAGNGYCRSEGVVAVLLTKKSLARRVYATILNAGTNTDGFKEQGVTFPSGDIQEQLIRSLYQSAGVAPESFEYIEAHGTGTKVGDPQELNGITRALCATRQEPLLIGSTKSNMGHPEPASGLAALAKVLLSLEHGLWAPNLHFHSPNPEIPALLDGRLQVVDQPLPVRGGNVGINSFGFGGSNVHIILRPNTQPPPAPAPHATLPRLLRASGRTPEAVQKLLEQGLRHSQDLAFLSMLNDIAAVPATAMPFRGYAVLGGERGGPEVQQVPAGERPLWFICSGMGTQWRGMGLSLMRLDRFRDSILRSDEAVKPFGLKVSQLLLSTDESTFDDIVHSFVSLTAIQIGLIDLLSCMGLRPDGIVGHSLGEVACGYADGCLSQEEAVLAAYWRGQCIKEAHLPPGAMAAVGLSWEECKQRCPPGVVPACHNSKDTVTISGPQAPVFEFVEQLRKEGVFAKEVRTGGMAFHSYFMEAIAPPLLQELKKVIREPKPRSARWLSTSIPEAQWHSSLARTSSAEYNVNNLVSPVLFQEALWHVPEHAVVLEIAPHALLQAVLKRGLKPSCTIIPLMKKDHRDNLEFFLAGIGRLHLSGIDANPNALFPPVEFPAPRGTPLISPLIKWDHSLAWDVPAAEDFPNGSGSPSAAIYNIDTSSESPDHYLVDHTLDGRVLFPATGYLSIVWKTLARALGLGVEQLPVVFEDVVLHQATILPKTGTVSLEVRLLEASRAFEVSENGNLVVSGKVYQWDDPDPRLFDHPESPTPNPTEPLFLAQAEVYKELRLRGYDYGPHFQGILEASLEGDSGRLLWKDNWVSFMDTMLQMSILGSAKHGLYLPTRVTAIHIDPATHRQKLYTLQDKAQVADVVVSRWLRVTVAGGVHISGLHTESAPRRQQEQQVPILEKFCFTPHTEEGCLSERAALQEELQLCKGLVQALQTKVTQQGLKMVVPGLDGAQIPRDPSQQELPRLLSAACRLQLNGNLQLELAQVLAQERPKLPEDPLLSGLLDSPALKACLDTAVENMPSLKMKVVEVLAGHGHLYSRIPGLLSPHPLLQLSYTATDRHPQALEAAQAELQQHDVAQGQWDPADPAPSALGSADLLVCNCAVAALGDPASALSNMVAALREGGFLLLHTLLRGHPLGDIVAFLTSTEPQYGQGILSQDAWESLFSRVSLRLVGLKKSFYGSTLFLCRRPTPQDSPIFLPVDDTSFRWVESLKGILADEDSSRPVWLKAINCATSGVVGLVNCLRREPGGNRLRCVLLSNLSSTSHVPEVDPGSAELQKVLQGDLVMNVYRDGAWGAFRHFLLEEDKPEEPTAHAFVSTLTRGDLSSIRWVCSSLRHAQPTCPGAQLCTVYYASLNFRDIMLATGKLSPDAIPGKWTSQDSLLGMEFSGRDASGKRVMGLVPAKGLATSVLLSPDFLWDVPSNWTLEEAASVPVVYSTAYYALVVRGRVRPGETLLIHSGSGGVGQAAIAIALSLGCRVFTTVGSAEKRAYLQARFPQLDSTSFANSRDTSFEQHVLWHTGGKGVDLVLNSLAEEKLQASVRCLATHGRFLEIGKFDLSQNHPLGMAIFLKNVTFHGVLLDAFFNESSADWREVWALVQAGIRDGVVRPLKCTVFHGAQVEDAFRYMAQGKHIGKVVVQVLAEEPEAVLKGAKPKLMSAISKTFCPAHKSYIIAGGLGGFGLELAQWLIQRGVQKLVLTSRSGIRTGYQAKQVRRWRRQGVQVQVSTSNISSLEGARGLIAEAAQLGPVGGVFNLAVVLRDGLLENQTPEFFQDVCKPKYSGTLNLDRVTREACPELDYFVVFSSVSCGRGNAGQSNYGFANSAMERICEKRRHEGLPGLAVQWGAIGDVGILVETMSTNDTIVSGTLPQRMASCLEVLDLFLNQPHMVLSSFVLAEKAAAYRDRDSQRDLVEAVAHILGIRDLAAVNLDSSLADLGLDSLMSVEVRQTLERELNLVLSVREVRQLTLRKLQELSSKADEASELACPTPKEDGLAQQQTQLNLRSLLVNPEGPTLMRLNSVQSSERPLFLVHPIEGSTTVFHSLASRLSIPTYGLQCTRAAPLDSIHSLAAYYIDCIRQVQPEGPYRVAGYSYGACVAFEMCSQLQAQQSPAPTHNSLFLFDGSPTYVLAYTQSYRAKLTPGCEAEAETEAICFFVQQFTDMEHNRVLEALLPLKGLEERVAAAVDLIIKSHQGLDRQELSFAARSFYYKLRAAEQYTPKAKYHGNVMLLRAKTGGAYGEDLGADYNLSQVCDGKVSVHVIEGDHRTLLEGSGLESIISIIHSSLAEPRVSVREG
NadD block – NadD (S. aureus) enzyme inhibition; purified NadD enzyme, colorimetric absorbance read-out; inhibition, % at 20 µM; 0.78% of 360,000 active; AID 602399; in the data active = inhibition above about 26%
Myeloid diff 2 – promotes myeloid progenitor differentiation | AID 624256 | calls only at 10 µM | 1% of 360,000 active | ER-HoxA9 myeloid progenitors, lysozyme-GFP differentiation, flow cytometry;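 active = normalized GFP-positive differentiation at or above the plate's own cutoff, the solvent-only control mean plus 3 SD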;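 also: cells exposed to compound for four days before flow analysis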
FAS-TE inh conf – FAS thioesterase (human) inhibition, confirmation. 45% of 2,300 active. shares compounds with FAS-TE inh. inhibition, % at 15 µM. recombinant FAS-TE, OMFH fluorogenic substrate, fluorescence;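 active = compounds inhibiting the enzyme by at least 50% at 15 µM in any one of the replicates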
Of the large screens only hits and unclear results are named; the others gave an inactive call (follow-up assays come after a bar, where shown). In the library only some 3.6% were active in any assay of this set; here they are far more common.

CC1CCN(C(=O)c2[nH]cnc2C(=O)NCc2ccccc2)CC1	none
COc1ccc(CCNC(=O)CCNC(=O)c2ccc([N+](=O)[O-])cc2)cc1	none
CC(C)(C)NC(=O)/C(=C\C=C\c1ccccc1)NC(=O)c1ccc([N+](=O)[O-])cc1	FAS-TE inh 77.7 | FAS-TE inh conf 89.4
C[C@H](CO)N1C[C@H](C)[C@@H](CN(C)Cc2ccc(Cl)c(Cl)c2)Oc2c(NS(=O)(=O)c3ccc(F)cc3)cccc2C1=O	FAS-TE inh 54.1 | FAS-TE inh conf 58.3
CCOC1=C2[C@H](c3ccccc3)N(S(=O)(=O)c3ccc(C)cc3)C[C@H]2n2c(=O)n(-c3ccccc3)c(=O)n2C1	none (no result: CRFR2-BP antag)
Cc1ccc(NC(=O)CSc2nc3nn(-c4ccccc4)c(=O)c-3c3n2CCCCC3)cc1F	FAS-TE inh 74 | FAS-TE inh conf inactive
Cc1cccc(N2CCN(c3ccc4cc(S(=O)(=O)N5CCCCC5)ccc4n3)CC2C)c1 (stereo not drawn)	none
CCNC(=S)NNC(=O)c1cc(-c2ccc(OC)cc2)nc2ccccc12	none
C[C@@]12C(=O)Nc3ccc(F)cc3C(=O)N1[C@H]1c3cc(Cl)ccc3OC[C@@H]1[C@@H]2c1ccccc1	FAS-TE inh 84.7 | FAS-TE inh conf inactive
N#Cc1cc(-c2ccc(Cl)cc2)cn(Cc2c(Cl)cccc2Cl)c1=O	FAS-TE inh 62 | FAS-TE inh conf inactive
Cc1ccc(S(=O)(=O)N2Cc3ccccc3CC2C(N)=O)cc1 (stereo not drawn)	none
CC1=C(C(=O)N2CCOCC2)CC(CC(=O)NCCN2CCOCC2)C(=O)N1Cc1ccccc1 (stereo not drawn)	none
COc1ccc(S(=O)(=O)NC(N)=NCCc2ccccc2)cc1	none
O=[N+]([O-])c1cc(CS(=O)(=O)Oc2ccc(Cl)cc2)c(O)c([N+](=O)[O-])c1	FAS-TE inh 57 | FAS-TE inh conf 68
Cc1ccc(S(=O)(=O)N(Cc2ccccc2)c2ccccc2C(=O)Nc2ccccc2C(=O)NCc2ccco2)cc1	FAS-TE inh 52.6 | FAS-TE inh conf inactive
O=[N+]([O-])c1cccc(NC(=S)N2CCc3ccccc3C2)c1	FAS-TE inh 50.8 | FAS-TE inh conf 23.2
O=C1CC(c2ccccc2Oc2cccc(Cl)c2)C(n2cncn2)C(=O)C1C1NCCc2ccccc21 (stereo not drawn)	none
CCOc1cc(-c2cc(-c3ccc(C)o3)nc(N)c2C#N)ccc1O	none
CN1C[C@H](C(=O)N[C@]2(C)O[C@@]3(O)[C@@H]4CCCN4C(=O)[C@H](Cc4ccccc4)N3C2=O)CC2c3cccc4[nH]cc(c34)C[C@H]21 (stereo partly drawn)	FAS-TE inh 55.5 | FAS-TE inh conf 51.5
Cc1cc(NS(=O)(=O)c2ccc(NC(=O)c3cc(-c4cccnc4)nc4ccc(Cl)cc34)cc2)no1	none
O=C(OCc1ccc(Br)cc1)c1cc([N+](=O)[O-])ccc1N1CCOCC1	FAS-TE inh 73 | FAS-TE inh conf inactive
CC(C)CC(=O)N1CCN(c2ccc([N+](=O)[O-])c(NCc3ccccc3)c2)CC1	none
O=C(N/C(=C/C=C/c1ccccc1)C(=O)N1CCCCC1)c1ccc([N+](=O)[O-])cc1	FAS-TE inh 91.8 | FAS-TE inh conf 93.5
CC(C)Nc1nc(NC(C)C)nc(SCCOC(=O)Nc2ccc(Cl)cc2Cl)n1	none
Cc1ccc(N2C(=O)N3[C@H](c4ccc(F)cc4)[C@@H]4C(=O)N(C5CCCCC5)C(=O)[C@@H]4[C@]3(C)C2=O)cc1	none
O=C(O)c1ccc(CSc2nc3ccccc3c(=O)n2-c2ccccc2)cc1	none
CCc1ccc(OCC(=O)N/N=C/c2cc([N+](=O)[O-])ccc2N2CCOCC2)cc1	FAS-TE inh 73 | FAS-TE inh conf inactive
CS(=O)(=O)c1ccc(-c2csc(C(O)c3cccc(Cl)c3)n2)cc1 (stereo not drawn)	FAS-TE inh 52.3 (no result: CRFR2-BP antag) | FAS-TE inh conf inactive
CCC/C(C#Cc1cc(OC)cc(OC)c1)=C1/c2ccccc2C(=O)N1c1ccccc1	none
Cc1ccc(C)c(S(=O)(=O)N2CCN(C(=O)Cc3ccc(S(=O)(=O)N4CCOCC4)s3)CC2)c1	FAS-TE inh 69.4 | FAS-TE inh conf 63.0
O=[N+]([O-])c1ccc2ncnc(N3CCN(Cc4ccc5c(c4)OCO5)CC3)c2c1	FAS-TE inh 81.7 | FAS-TE inh conf 86.6
COc1cc(C(=O)Oc2ccccc2/C=N/NC(=O)c2ccc(Cl)cc2)cc(OC)c1OC	FAS-TE inh 54.2, Myeloid diff 2 inconclusive | FAS-TE inh conf inactive
Cc1ccc(C(=O)NCC(=O)N/N=C/c2cccs2)cc1C	none
COc1cc(C(=O)N/N=C/c2coc3ccc(Cl)cc3c2=O)ccc1O	FAS-TE inh 58.7 | FAS-TE inh conf 65.6
CC1=C(C(=O)N(C)C)CC(CC(=O)NC(c2ccccc2)c2ccccc2)C(=O)N1Cc1ccc(C(C)(C)C)cc1 (stereo not drawn)	none
CN=C1NN=C(c2cc(C)n(-c3ccc(Cl)cc3)c2C)CS1	none
O=C(Nc1cc([N+](=O)[O-])ccc1Cl)C(Sc1ccccc1)c1ccccc1 (stereo not drawn)	FAS-TE inh 73.2 | FAS-TE inh conf 67.3
COc1ccc(C2=Nc3ccccc3N(C(=O)c3cnccn3)C2C(=O)NC2CCCC2)cc1 (stereo not drawn)	none (no result: CRFR2-BP antag, FAS-TE inh, NadD block)
COc1ccc2sc(-c3ccc(S(C)(=O)=O)cc3)c(-c3ccc4c(c3)OCCO4)c2c1	FAS-TE inh 57 | FAS-TE inh conf inactive
O=[N+]([O-])c1ccc(N2CCN(S(=O)(=O)c3ccccc3)CC2)cc1NCC1CCCO1 (stereo not drawn)	none
Cc1ccccc1-c1cc2nc(Oc3cccc(F)c3)n(C)c(=O)c2s1	none (no result: CRFR2-BP antag)
COc1ccc(NC(=O)c2ccc(F)c(F)c2)c2ccccc12	none
CCCCOc1ccc(S(=O)(=O)N2CCN(c3ccc(N4CCN(CC)CC4)nn3)CC2)cc1	FAS-TE inh 59.8 | FAS-TE inh conf inactive
COc1ccc(C(=O)CCC(=O)N2CCN(c3cc(C)ccc3C)CC2)cc1	none
CCN(CC)S(=O)(=O)c1ccc(N2CC(C(=O)NCc3ccco3)CC2=O)cc1 (stereo not drawn)	none
CN1C(=O)/C(=C\c2cc(N=Nc3ccccc3)ccc2O)SC1=S	FAS-TE inh 66 (no result: Myeloid diff 2) | FAS-TE inh conf 38
Cc1cc(C(=O)COC(=O)c2ccc(N)c([N+](=O)[O-])c2)c(C)n1-c1ccc2c(c1)OCO2	FAS-TE inh 63 | FAS-TE inh conf inactive
Cc1onc(-c2c(F)cccc2Cl)c1C(=O)N1CCSCC1	none
CCc1ccc(C(=O)COC(=O)c2cc([N+](=O)[O-])ccc2N2CCOCC2)cc1	FAS-TE inh 80 | FAS-TE inh conf 80
CCCn1c(SCC(=O)Nc2ccccc2-c2ccccc2)nnc1-c1ccoc1C	FAS-TE inh 60 | FAS-TE inh conf 74
O=S(=O)(Nc1ccc(-c2csc(-c3ccccc3)n2)cc1)c1ccccc1	FAS-TE inh 58.7 | FAS-TE inh conf 43.6
